Test results taken from PubChem BioAssay (Tox21).
Results filed as inconclusive are left out. A number with no mark means an inactive call. Unless noted, calls follow the shape of the dose curve; as a rule, active = well fitted activation curve with a large enough effect; inconclusive = small, poorly fitted or top-dose-only effect; inactive = flat fitted curve, though single readings scatter. Starred links: 1 amine or outer side, 2 acyl side, 3 side chain; linkers in the order of their positions; H or OH if unused. Positions of bridges follow the written chain, without caps; N, C: chain ends. Non-standard residues stand in square brackets, D forms with d. Residues, ends and D or L forms follow the SMILES beside them. *: point of attachment. X5 = NC1=N[C@@H]([C@H](N[*:1])C(=O)[*:2])C[C@H](O)N1; ΔAla(Z-3-ureido) = NC(=O)N/C=C(\N)C(=O)O; β3hOrn = NCCC[C@H](N)CC(=O)*; Dap = NC[C@H](N)C(=O)O

Molecular target: Peroxisome proliferator-activated receptor gamma (Homo sapiens) (UniProt P37231)
Assay: qHTS assay to identify small molecule agonists of the peroxisome proliferator-activated receptor gamma (PPARg) signaling pathway (AID 743094; active = well fitted activation curve with a large enough effect in the signal ratio in the repeat runs, not every such curve was filed as active; the % refers to the signal ratio)
Settings: HEK293H PPARg-UAS-bla, beta-lactamase FRET ratio, 17 h; series mostly up to 57 µM; activation: at the top concentration
Summary of the method: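 GeneBLAzer PPARg UAS-bla HEK293H cells were plated, rested 5 h, then exposed to compounds for 17 h at 37C. Beta-lactamase activity was read by LiveBLAzer B/G FRET substrate fluorescence after 1 h at room temperature.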
% is scaled to controls: 0 for no effect and ±100 for the full control effect.

Sequence of Peroxisome proliferator-activated receptor gamma (Homo sapiens) (P37231 whole entry, looked up): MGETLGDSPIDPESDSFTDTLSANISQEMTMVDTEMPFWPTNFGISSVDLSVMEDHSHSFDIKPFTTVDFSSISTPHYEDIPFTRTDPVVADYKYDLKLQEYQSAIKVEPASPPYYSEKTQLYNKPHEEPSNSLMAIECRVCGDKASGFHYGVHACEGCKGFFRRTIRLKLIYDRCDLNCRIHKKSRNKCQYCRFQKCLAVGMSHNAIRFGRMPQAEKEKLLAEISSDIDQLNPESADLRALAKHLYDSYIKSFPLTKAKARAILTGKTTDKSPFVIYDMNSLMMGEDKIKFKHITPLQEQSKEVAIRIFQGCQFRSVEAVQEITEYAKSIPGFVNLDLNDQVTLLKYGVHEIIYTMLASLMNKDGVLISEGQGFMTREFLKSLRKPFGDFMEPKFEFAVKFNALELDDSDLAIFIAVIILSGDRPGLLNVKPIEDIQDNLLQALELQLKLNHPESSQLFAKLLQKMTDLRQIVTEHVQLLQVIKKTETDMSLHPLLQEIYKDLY

| SMILES | activation |
| --- | --- |
| CCCN(CC)C(CC)C(=O)Nc1c(C)cccc1C (stereo unspecified) | -2.57% |
| CN[C@@H]1[C@@H](O)[C@@H](O[C@@H]2[C@@H](O)[C@H](OC3OC(CN)=CCC3N)[C@@H](N)C[C@H]2N)OC[C@]1(C)O (stereo partly specified) | 5.56% [at 26.2 µM] |
| Cn1cc(NC(=O)c2cc(NC(=O)c3cc(NC=O)cn3C)cn2C)cc1C(=O)NCCC(=N)N | 4.88% |
| CS(=O)(=O)Nc1cc2occ(NC=O)c(=O)c2cc1Oc1ccccc1 | -0.672% |
| O=c1[nH]cnc2[nH]cc(CN3CCCCC3)c12 | 0.834% |
| C[C@]12C=CC(=O)C=C1CC[C@@H]1[C@@H]2[C@@H](O)C[C@@]2(C)[C@H]1CC[C@]2(O)C(=O)COC(=O)CCC(=O)O | 2.36% |
| CNC[C@@H]1CC[C@@H](N)[C@@H](O[C@H]2[C@H](O)[C@@H](O[C@H]3OC[C@](C)(O)[C@H](NC)[C@H]3O)[C@H](N)C[C@@H]2N)O1 | -0.678% |
| C=C1CC2C3CCC4=CC(=O)C=C[C@]4(C)[C@@]3(F)[C@@H](O)C[C@]2(C)[C@@]1(O)C(=O)COC(C)=O (stereo partly specified) | 2.82% |
| O=C(NOC[C@H](O)CO)c1ccc(F)c(F)c1Nc1ccc(I)cc1F | -1.34% |
| NCCC(=O)[N-][C@@H](Cc1cnc[nH]1)C(=O)O.[Zn] | -4.52% |
| OCC(O)COc1ccc(Cl)cc1 (stereo unspecified) | 2.83% |
| C[C@H]1C[C@H]2[C@@H]3CCC4=CC(=O)C=C[C@]4(C)[C@@]3(F)[C@@H](O)C[C@]2(C)[C@@]1(O)C(=O)CCl | -12.9% |
| CCN(CC)c1ccc(N=Nc2ccc(S(=O)(=O)N(C)C)cc2)c(S(=O)(=O)NCC[n+]2ccccc2)c1 | 4.36% |
| Cc1c(O)cc2c(c1C)O[C@](C)(CCC[C@H](C)CCC[C@H](C)CCCC(C)C)CC2 | -0.943% |
| c1ccc2c(CCC3CCNCC3)c[nH]c2c1 | -10% |
| CC(=O)OCC(=O)[C@@]1(O)[C@H](C)C[C@H]2[C@@H]3C[C@H](F)C4=CC(=O)C=C[C@]4(C)[C@H]3[C@@H](O)C[C@@]21C | 2.63% |

| SMILES | activation |
| --- | --- |
| CC(C)(C)CC(=O)OCC(=O)[C@@]12OC(C)(C)O[C@@H]1C[C@H]1[C@@H]3CCC4=CC(=O)C=C[C@]4(C)[C@@]3(F)[C@@H](O)C[C@@]12C | -1.64% |
| CC(=O)N[C@@H](CC(=O)N[C@@H](CCC(=O)O)C(=O)O)C(=O)O | 1.6% |
| C=C1c2c(Cl)ccc(O)c2C(O)=C2C(=O)[C@]3(O)C(O)=C(C(N)=O)C(=O)[C@@H](N(C)C)[C@@H]3[C@@H](O)[C@H]12 | -1.36% [at 26.2 µM] |
| CCCCCCCCCCCCCCCC(=O)OC[C@@H](COP(=O)([O-])OCC[N+](C)(C)C)OC(=O)CCCCCCCCCCCCCCC | -4% |
| C[N+](C)(CCCCCC[N+](C)(C)C1c2ccccc2-c2ccccc21)C1c2ccccc2-c2ccccc21 | -2.98% |
| NCCC[C@H](N)CC(=O)N[C@H]1CNC(=O)[C@H]([C@H]2C[C@H](O)NC(N)=N2)NC(=O)/C(=C/NC(N)=O)NC(=O)[C@H](CO)NC(=O)[C@H](CO)NC1=O (β3hOrn-[Dap]SS[ΔAla(Z-3-ureido)][X5]; lactam 1-C) | -0.729% |
| CCCCCCCCCCCCCCCCCC(=O)OCCO | 0.637% |
| CO[C@H]1[C@@H](O)[C@H](N)[C@@H](O[C@H]2O[C@H]([C@H](C)N)CC[C@H]2N)[C@H](O)[C@@H]1N(C)C(=O)CN | 0.397% |
| CN(CCO)CC(O)Cn1cnc2c1c(=O)n(C)c(=O)n2C (stereo unspecified) (tested in a mixture with another compound) | 2.44% |
| CCOC(=O)[C@H](CCc1ccccc1)N[C@H]1CCCN2CCC[C@@H](C(=O)O)N2C1=O | -1.76% |
| O=C[C@H](O)[C@@H](O)[C@H](O[C@H]1O[C@H](CO)[C@@H](O[C@H]2O[C@H](CO)[C@@H](O)[C@H](O)[C@H]2O)[C@H](O)[C@H]1O)[C@H](O)CO | -5.87% |
| CC(=O)OC[C@H]1O[C@@H](O[C@H]2[C@H](O)[C@@H](OC(=O)c3ccccc3C(=O)O)[C@H](O)O[C@@H]2COC(C)=O)[C@H](O)[C@@H](OC(=O)c2ccccc2C(=O)O)[C@@H]1O | -6.14% |
| CN=C(NC)NCc1ccccc1 | -4.62% |
| CC1(C)S[C@@H]2[C@H](NC(=O)C(C(=O)Oc3ccc4c(c3)CCC4)c3ccccc3)C(=O)N2[C@H]1C(=O)O (stereo partly specified) | 0.422% |
| CS(=O)(=O)NC(=O)CCC/C=C\C[C@H]1C(=O)C[C@@H](O)[C@@H]1/C=C/[C@H](O)COc1ccccc1 | -0.174% |
| COc1cc(S(C)=O)ccc1-c1nc2ncccc2[nH]1 (stereo unspecified) | 4.22% |

System: not listed separately
Assay: qHTS assay to identify small molecule phospholipidosis (PLD) inducers (AID 1259344)
Settings: HepG2 phospholipidosis, LipidTOX Red imaging, 24 h; series mostly up to 38.3 µM; PLD induction: at the top concentration
Summary of the method: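 HepG2 cells, 900/well, treated with compound plus LipidTOX Red for 24 h at 37 C; amiodarone positive and DMSO negative controls. Fixed with paraformaldehyde/Hoechst, then high-content imaging scored LipidTOX pit count and integrated intensity per well and per cell.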

| SMILES | PLD induction |
| --- | --- |
| CCCN(CC)C(CC)C(=O)Nc1c(C)cccc1C (stereo unspecified) | 1.51% |
| Cc1ccc(/C(=C\CN2CCCC2)c2cccc(/C=C/C(=O)O)n2)cc1 | 1.02% |
| CN[C@@H]1[C@@H](O)[C@@H](O[C@@H]2[C@@H](O)[C@H](OC3OC(CN)=CCC3N)[C@@H](N)C[C@H]2N)OC[C@]1(C)O (stereo partly specified) | -0.234% [at 15.5 µM] |
| Cn1cc(NC(=O)c2cc(NC(=O)c3cc(NC=O)cn3C)cn2C)cc1C(=O)NCCC(=N)N | 0.398% |
| CS(=O)(=O)Nc1cc2occ(NC=O)c(=O)c2cc1Oc1ccccc1 | -2.02% |
| O=c1[nH]cnc2[nH]cc(CN3CCCCC3)c12 | 1.92% [at 1.53 µM] |
| C[C@]12C=CC(=O)C=C1CC[C@@H]1[C@@H]2[C@@H](O)C[C@@]2(C)[C@H]1CC[C@]2(O)C(=O)COC(=O)CCC(=O)O | -3% |
| CNC[C@@H]1CC[C@@H](N)[C@@H](O[C@H]2[C@H](O)[C@@H](O[C@H]3OC[C@](C)(O)[C@H](NC)[C@H]3O)[C@H](N)C[C@@H]2N)O1 | -1.48% [at 7.66 µM] |
| C=C1CC2C3CCC4=CC(=O)C=C[C@]4(C)[C@@]3(F)[C@@H](O)C[C@]2(C)[C@@]1(O)C(=O)COC(C)=O (stereo partly specified) | -8.32% [at 7.66 µM] |
| O=C(NOC[C@H](O)CO)c1ccc(F)c(F)c1Nc1ccc(I)cc1F | 0.423% |
| NCCC(=O)[N-][C@@H](Cc1cnc[nH]1)C(=O)O.[Zn] | -3.53% |
| OCC(O)COc1ccc(Cl)cc1 (stereo unspecified) | -0.349% |
| C[C@H]1C[C@H]2[C@@H]3CCC4=CC(=O)C=C[C@]4(C)[C@@]3(F)[C@@H](O)C[C@]2(C)[C@@]1(O)C(=O)CCl | -3.04% |
| CCN(CC)c1ccc(N=Nc2ccc(S(=O)(=O)N(C)C)cc2)c(S(=O)(=O)NCC[n+]2ccccc2)c1 | -7.26% |
| CCC(C)C(C(=O)OCC[N+](C)(CC)CC)c1ccccc1 (stereo unspecified) | 0.839% |
| Cc1c(O)cc2c(c1C)O[C@](C)(CCC[C@H](C)CCC[C@H](C)CCCC(C)C)CC2 | -2.22% |
| c1ccc2c(CCC3CCNCC3)c[nH]c2c1 | 4.17% |
| Cc1ccccc1CNc1ncnc2c1ncn2[C@@H]1O[C@H](CO)[C@@H](O)[C@H]1O | 2.47% |
| CC(=O)OCC(=O)[C@@]1(O)[C@H](C)C[C@H]2[C@@H]3C[C@H](F)C4=CC(=O)C=C[C@]4(C)[C@H]3[C@@H](O)C[C@@]21C | -2% |
| CC(C)(C)CC(=O)OCC(=O)[C@@]12OC(C)(C)O[C@@H]1C[C@H]1[C@@H]3CCC4=CC(=O)C=C[C@]4(C)[C@@]3(F)[C@@H](O)C[C@@]12C | 3.4% |

| SMILES | PLD induction |
| --- | --- |
| CC(=O)N[C@@H](CC(=O)N[C@@H](CCC(=O)O)C(=O)O)C(=O)O | -0.162% |
| C=C1c2c(Cl)ccc(O)c2C(O)=C2C(=O)[C@]3(O)C(O)=C(C(N)=O)C(=O)[C@@H](N(C)C)[C@@H]3[C@@H](O)[C@H]12 | -1.79% [at 15.5 µM] |
| CCCCCCCCCCCCCCCC(=O)OC[C@@H](COP(=O)([O-])OCC[N+](C)(C)C)OC(=O)CCCCCCCCCCCCCCC | -0.903% [at 1.53 µM] |
| C[N+](C)(CCCCCC[N+](C)(C)C1c2ccccc2-c2ccccc21)C1c2ccccc2-c2ccccc21 | -3.32% |
| Cc1cc(Nc2ccccc2C(=O)O)ccc1Cl | 2.95% |
| NCCC[C@H](N)CC(=O)N[C@H]1CNC(=O)[C@H]([C@H]2C[C@H](O)NC(N)=N2)NC(=O)/C(=C/NC(N)=O)NC(=O)[C@H](CO)NC(=O)[C@H](CO)NC1=O (β3hOrn-[Dap]SS[ΔAla(Z-3-ureido)][X5]; lactam 1-C) | -0.645% |
| CCCCCCCCCCCCCCCCCC(=O)OCCO | -3.08% |
| CO[C@H]1[C@@H](O)[C@H](N)[C@@H](O[C@H]2O[C@H]([C@H](C)N)CC[C@H]2N)[C@H](O)[C@@H]1N(C)C(=O)CN | -1.35% |
| CCCC(=O)Nc1ncnc2c1ncn2[C@@H]1O[C@@H]2COP(=O)(O)O[C@H]2[C@H]1OC(=O)CCC | 1.11% |
| CN(CCO)CC(O)Cn1cnc2c1c(=O)n(C)c(=O)n2C (stereo unspecified) (tested in a mixture with another compound) | 0.912% |
| CCOC(=O)[C@H](CCc1ccccc1)N[C@H]1CCCN2CCC[C@@H](C(=O)O)N2C1=O | -1.26% |
| C[C@]12CC[C@@H]3c4ccc(OS(=O)(=O)O)cc4CC[C@H]3[C@@H]1CCC2=O | 0.241% [at 7.66 µM] |
| O=C[C@H](O)[C@@H](O)[C@H](O[C@H]1O[C@H](CO)[C@@H](O[C@H]2O[C@H](CO)[C@@H](O)[C@H](O)[C@H]2O)[C@H](O)[C@H]1O)[C@H](O)CO | -7.1% |
| CC(=O)OC[C@H]1O[C@@H](O[C@H]2[C@H](O)[C@@H](OC(=O)c3ccccc3C(=O)O)[C@H](O)O[C@@H]2COC(C)=O)[C@H](O)[C@@H](OC(=O)c2ccccc2C(=O)O)[C@@H]1O | 5.14% [at 0.306 µM] |
| CS(=O)(=O)OCCCNCCCOS(C)(=O)=O | -2.55% |
| CN=C(NC)NCc1ccccc1 | -5.91% |
| CC1(C)S[C@@H]2[C@H](NC(=O)C(C(=O)Oc3ccc4c(c3)CCC4)c3ccccc3)C(=O)N2[C@H]1C(=O)O (stereo partly specified) | -2.09% |
| CS(=O)(=O)NC(=O)CCC/C=C\C[C@H]1C(=O)C[C@@H](O)[C@@H]1/C=C/[C@H](O)COc1ccccc1 | 8.04% |
| COc1cc(S(C)=O)ccc1-c1nc2ncccc2[nH]1 (stereo unspecified) | 0.162% |
